Article PMC5540273 (PLoS ONE, 2017)

Assays:
Settings in all cases: concentration: 1 μM, replicates: in singlicate; n = 1
SRPK3 = system: SRPK3
STK16 = system: STK16
STK33 = system: STK33
STK35 = system: STK35
STK36 = system: STK36
STK39 = system: STK39
SYK = system: SYK
SgK110 = system: SgK110
TAK1 = system: T1, TAK1
T1 construct: gene MAP3K7

TAOK1 = system: TAOK1
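Note: KINOMEscan kinase panel screen.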

Row | SMILES | %Inh (SRPK3) | %Inh (STK16) | %Inh (STK33) | %Inh (STK35) | %Inh (STK36) | %Inh (STK39) | %Inh (SYK) | %Inh (SgK110) | %Inh (TAK1) | %Inh (TAOK1)
1 | COc1ccc(COc2cc(-n3cnc4ccccc43)sc2C(N)=O)cc1 [GSK1024304] | 17% | 0% | 13% | 0% | 0% | 0% | 26% | 0% | 0% | 0%
2 | Cn1cc(-c2ccc3c(c2)CCN3C(=O)Cc2ccccc2Cl)c2c(N)ncnc21 [GSK2608885] | 0% | 34% | 18% | 95.9% | 100% | 1% | 51% | 0% | 5% | 50%
3 | NS(=O)(=O)c1cccc(-c2ccc3nccc(-c4cccc(S(N)(=O)=O)c4)c3c2)c1 [GW867253] | 23% | 12% | 0% | 0% | 0% | 0% | 1% | 0% | 6% | 2%
4 | O=C1Cc2cc(Nc3nc(NCc4cccc(S(=O)(=O)C(F)(F)F)c4)ncc3C(F)(F)F)ccc2N1 | 6% | 0% | 7% | 3% | 0% | 5% | 6% | 22% | 5% | 0%
